The supplement of paper PMC6555819

What was measured:
Experiment in all cases: PBM binding z-score (relative to random genomic background probes); higher = stronger binding; sequences stand for … in GC…GCGATTGACAGCGTAGAATGAAGG
[1] = system: FXR:RXRa (NR concentration 270 nM, RXRa partner concentration 90 nM)
Outline: (§1)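 Each nuclear receptor dimer, without ligand, was incubated for 1 h on custom Agilent 4×180K protein-binding microarrays. Binding was detected with antibodies against each partner (one per run), and scanned fluorescence was regression-normalized. The binding z-scores are referenced to random human genomic background probes.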

[2] = system: LXRa:RXRa (NR concentration 270 nM, RXRa partner concentration 90 nM)
Outline: as §1

[3] = system: LXRa homodimer (NR concentration 270 nM)
Outline: as §1

[4] = system: LXRb:RXRa (NR concentration 270 nM, RXRa partner concentration 90 nM)
Outline: as §1

[5] = system: LXRb homodimer (NR concentration 270 nM)
Outline: as §1

[6] = system: PPARa:RXRa (NR concentration 270 nM, RXRa partner concentration 90 nM)
Outline: as §1

[7] = system: PPARg:RXRa (NR concentration 180 nM, RXRa partner concentration 90 nM)
Outline: as §1

[8] = system: PPARg:RXRa 270nM:90nM, anti-RXR (NR concentration 270 nM, RXRa partner concentration 90 nM)
Outline: as §1

[9] = system: PPARg:RXRa 30nM:10nM, anti-RXR (NR concentration 30 nM, RXRa partner concentration 10 nM)
Outline: as §1

[10] = system: PPARg:RXRa 90nM:30nM, anti-RXR (NR concentration 90 nM, RXRa partner concentration 30 nM)
Outline: as §1

[11] = system: PPARg:RXRa DBDmut IVT, anti-RXR (DBD mutation: RXRa K156A/R161A, NR concentration 270 nM, RXRa partner concentration 90 nM)
Outline: as §1

[12] = system: PPARg:RXRa IVT, anti-PPARg (NR concentration 270 nM, RXRa partner concentration 90 nM)
Outline: as §1

[13] = system: PPARg DBDmut:RXRa IVT, anti-PPARg (DBD mutation: PPARg1 K132A/R137A, NR concentration 270 nM, RXRa partner concentration 90 nM)
Outline: as §1

[14] = system: PPARg DBDmut IVT, anti-PPARg (DBD mutation: PPARg1 K132A/R137A, NR concentration 270 nM)
Outline: as §1

[15] = system: PPARg homodimer (NR concentration 180 nM)
Outline: as §1

[16] = system: PXR:RXRa (NR concentration 270 nM, RXRa partner concentration 90 nM)
Outline: as §1

[17] = system: PXR homodimer (NR concentration 270 nM)
Outline: as §1

[18] = system: RARa:RXR (NR concentration 270 nM, RXRa partner concentration 90 nM)
Outline: as §1

[19] = system: RARa homodimer (NR concentration 270 nM)
Outline: as §1

[20] = system: RARb:RXRa (NR concentration 270 nM, RXRa partner concentration 90 nM)
Outline: as §1

Sequence	PBM binding z-score [1]	PBM binding z-score [2]	PBM binding z-score [3]	PBM binding z-score [4]	PBM binding z-score [5]	PBM binding z-score [6]	PBM binding z-score [7]	PBM binding z-score [8]	PBM binding z-score [9]	PBM binding z-score [10]	PBM binding z-score [11]	PBM binding z-score [12]	PBM binding z-score [13]	PBM binding z-score [14]	PBM binding z-score [15]	PBM binding z-score [16]	PBM binding z-score [17]	PBM binding z-score [18]	PBM binding z-score [19]	PBM binding z-score [20]
CCTGGGAGGACAACAGGAGGTCAGAGCTGCCAGA	1.53	2.1	2.07	1.57	-0.371	2.15	0.479	0.597	-0.563	0.161	-0.657	0.776	-0.434	-1.21	1.8	2.12	0.631	2.3	1.11	2.95
CCTGCTAGGTGATGGTCAGCTAATCTACAGTATG	-0.61	-0.646	-0.557	-0.682	-0.584	-0.449	-0.12	-0.449	-0.178	-0.369	1.57	1.13	-1.09	-0.973	-0.218	-0.725	-0.701	-0.72	-0.885	0.079
CCTTCTAGGTCATGGTCAGCTAATCTACAGTATG	3.87	2.77	0.676	2.12	0.355	4.37	5.63	5.39	2.57	4.28	7.22	6.72	1.58	1.21	2.24	1.7	0.327	2.63	1.36	4.08
AGAATGAGGTTATTCGTAGATCAGGGAAGAAAGT	2.59	2.61	0.0908	1.87	-0.0255	3.43	1.64	1.83	0.552	1.2	2.54	2.22	0.846	0.521	0.454	1.44	0.494	1.98	0.0936	1.36
GCTCGGAGGACAAGGTCAGTGCTTTGTCCGTAGA	1.54	1.23	-0.17	1.09	-0.53	1.94	0.00556	1.33	-0.784	0.326	-0.0896	0.926	-1.08	-0.85	0.917	1.43	-0.565	1.37	-1.15	3.46
ATCTCTAGGTAACAAGTTCAGTCAAAGAGAGGAC	0.865	0.77	0.75	0.867	0.743	1.5	1.4	2.12	1.16	1.85	3.46	2.97	1.25	1.27	1.63	1.77	2.04	1.1	1.66	1.62
CCAGGCAGGTGAAAGGTAACTCAGTCTGGTACGC	0.326	0.496	-0.353	0.47	-0.921	3.13	5.95	6.52	4.44	7.19	2.16	3.13	-1.38	-0.814	1.59	0.457	-0.265	1.53	-0.973	1.02
CCTACTGGGCCAAGGTCATTAATCAGTCAAAGCA	2.47	2.57	1.18	2.82	-0.0551	3.71	3.45	4.19	1.47	3.23	3.47	4.44	0.31	0.133	2.15	3.16	1.21	3.39	0.145	3.29
ACTATCAGGCCAAGTTTGGGTCACTCAAACAAAG	0.363	0.344	-0.188	0.871	0.576	1.51	0.155	0.318	-0.0574	0.171	0.297	1.51	1.26	0.453	1	0.896	0.251	1.83	-0.177	2.12
CCGACTGGGGCAGAAAGGTTCCCATACCATCCGG	-0.722	-0.705	-0.526	-0.996	-1.27	-0.271	0.412	0.198	-0.842	-0.499	1.45	0.893	-0.887	-1.78	-0.509	-0.725	-0.638	-0.53	-0.395	0.328
GCGACCGGGGCATCAGCAGGTTACCATAACTTAA	0.256	0.277	-0.271	0.643	-0.263	1.17	0.512	-0.0952	-0.743	-0.899	0.0389	0.384	-1.59	-1.19	0.373	0.411	-0.173	0.981	-0.42	1.3
ATCGAAAGGTCGTGAGGTCAGTATACAGAAAGGC	6.58	5.12	1.48	4.57	1.04	5.7	5.27	5.25	2.05	3.65	0.335	2.89	1.16	0.766	3.48	5.08	0.97	5.65	1.02	5.02
TCCAGTTGGTCACGGAGGTCACACACGACGGGTA	3.34	3.57	2.25	3.33	0.101	3.95	3.15	3.83	2.94	3.43	2.14	3.9	0.387	0.563	2.63	4.5	1.2	4.33	0.942	4
TCATATAGGTAAATGCTAGGTGAAGGTCCGATCT	0.907	0.779	0.342	0.347	0.0631	1.29	0.837	2.13	3.86	2.91	4.03	2.74	1.1	0.608	0.952	0.662	0.475	0.786	1.04	0.552
